PubChem BioAssay AID1159580 (chemical genetic matrix, 2015)
“And” between values parts separate entries of the source, which are not always exact repeats. Identical values can stand only once. About 2,000 (36%) of roughly 5,500 compounds were called active. Another 18% or so got no clear call; they are omitted. Cut-off read from the data, not from the text of the source: active = normalized growth mostly below about 0.91 (no sharp cut-off); inconclusive = no clear call, values can overlap the other calls; inactive = mostly above about 0.92. The list shows a part of the results.

Assay: chemical genetic growth profiling, strain panel (AID 1159580);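 note: tested at 20 µM; growth read once vehicle control cultures reached saturation at 30 °C; 1 = growth at the plate median or of vehicle wells; lower values mean less growth of the strain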
Settings: S. cerevisiae deletion strains, growth OD

Measured: normalized growth

C[C@]12CCC3C(CC[C@H]4C[C@@H](O)CC[C@]34C)C1CCC2=O (some centres undefined)
active: locus YAL021C, strain ccr4, stronger effect = lower value 0.854 | locus YAL026C, strain drs2, stronger effect = lower value 0.505 | locus YBR009C, strain hhf1, stronger effect = lower value 0.896 | locus YCL029C, strain bik1, stronger effect = lower value 0.842 | locus YDL035C, strain GPR1, stronger effect = lower value 0.697 | locus YDL192W, strain arf1, stronger effect = lower value 0.838 | locus YDR137W, strain rgp1, stronger effect = lower value 0.48 | locus YDR162C, strain NBP2, stronger effect = lower value 0.585 | locus YDR195W, strain ref2 1.44 [resistant] | locus YDR318W, strain mcm21, stronger effect = lower value 0.764 | locus YDR392W, strain spt3, stronger effect = lower value 0.224 | locus YDR502C, strain sam2, stronger effect = lower value 0.749 | locus YEL061C, strain CIN8, stronger effect = lower value 0.908 | locus YER155C, strain BEM2, stronger effect = lower value 0.856 | locus YER167W, strain BCK2, stronger effect = lower value 0.872 | locus YFR010W, strain ubp6, stronger effect = lower value 0.9 | locus YGL086W, strain mad1, stronger effect = lower value 0.9 | locus YGL248W, strain PDE1, stronger effect = lower value 0.696 | locus YGL253W, strain hxk2, stronger effect = lower value 0.87 | locus YGR078C, strain PAC10, stronger effect = lower value 0.843 | locus YGR135W, strain pre9, stronger effect = lower value 0.711 | locus YHR129C, strain ARP1, stronger effect = lower value 0.766 | locus YHR142W, strain chs7, stronger effect = lower value 0.853 | locus YHR200W, strain rpn10, stronger effect = lower value 0.883 | locus YIL066C, strain RNR3, stronger effect = lower value 0.628 | locus YIR030C, strain dcg1, stronger effect = lower value 0.868 | locus YJL164C, strain tpk1, stronger effect = lower value 0.859 | locus YJL166W, strain qcr8, stronger effect = lower value 0.877 | locus YJL187C, strain SWE1 (second series), stronger effect = lower value 0.796 | locus YJR075W, strain HOC1, stronger effect = lower value 0.857 | locus YKL009W, strain mrt4, stronger effect = lower value 0.832
inactive: locus YAL030W, strain snc1, stronger effect = lower value 1.01 | locus YBL061C, strain skt5, stronger effect = lower value 1.02 | locus YBR021W, strain FUR4, stronger effect = lower value 0.857 | locus YBR023C, strain chs3, stronger effect = lower value 0.989 | locus YBR171W, strain sec66, stronger effect = lower value 1.01 | locus YBR229C, strain ROT2, stronger effect = lower value 1.02 | locus YBR231C, strain swc5, stronger effect = lower value 1 | locus YBR279W, strain paf1, stronger effect = lower value 0.994 | locus YCL011C, strain gbp2, stronger effect = lower value 0.937 | locus YCL016C, strain dcc1, stronger effect = lower value 0.916 | locus YCL061C, strain MRC1, stronger effect = lower value 0.961 | locus YCL069W, strain vba3, stronger effect = lower value 1.01 | locus YCR088W, strain abp1, stronger effect = lower value 1.05 | locus YDL005C, strain med2, stronger effect = lower value 1.03 | locus YDL040C, strain nat1, stronger effect = lower value 1.05 | locus YDL074C, strain BRE1, stronger effect = lower value 0.792 | locus YDL101C, strain DUN1, stronger effect = lower value 0.918 | locus YDL185W, strain tfp1, stronger effect = lower value 0.949 | locus YDR001C, strain nth1, stronger effect = lower value 1.05 | locus YDR069C, strain doa4, stronger effect = lower value 0.979 | locus YDR101C, strain arx1, stronger effect = lower value 0.95 | locus YDR159W, strain sac3, stronger effect = lower value 0.938 | locus YDR297W, strain sur2, stronger effect = lower value 1.02 | locus YDR334W, strain swr1, stronger effect = lower value 1.08 | locus YDR335W, strain msn5, stronger effect = lower value 1.02 | locus YDR388W, stronger effect = lower value 0.935 | locus YEL003W, strain gim4, stronger effect = lower value 0.977 | locus YEL037C, strain rad23, stronger effect = lower value 1.03 | locus YEL061C, strain CIN8 (second series), stronger effect = lower value 1.04 | locus YER015W, strain faa2, stronger effect = lower value 1.04 | locus YER016W, strain bim1, stronger effect = lower value 1.03 | locus YER110C, stronger effect = lower value 1.03 | locus YER111C, strain swi4, stronger effect = lower value 1.03 | locus YER155C, strain BEM2 (second series), stronger effect = lower value 1 | locus YGL078C, strain dbp3, stronger effect = lower value 0.931 | locus YGL167C, strain pmr1, stronger effect = lower value 1.03 | locus YGL173C, strain kem1, stronger effect = lower value 0.943 | locus YGL227W, strain vid30, stronger effect = lower value 1.06 | locus YGL240W, strain doc1, stronger effect = lower value 0.968 | locus YHR013C, strain ard1, stronger effect = lower value 0.899 | locus YHR027C, strain rpn1, stronger effect = lower value 1.03 | locus YHR079C, strain IRE1 (second series), stronger effect = lower value 0.94 | locus YHR079C, strain IRE1, stronger effect = lower value 0.893 | locus YHR094C, strain hxt1, stronger effect = lower value 1.03 | locus YIL073C, strain SPO22, stronger effect = lower value 0.735 | locus YIL125W, strain kgd1, stronger effect = lower value 0.98 | locus YJL092W, strain hpr5, stronger effect = lower value 0.988 | locus YJL095W, strain BCK1 (second series), stronger effect = lower value 0.923 | locus YJL115W, strain asf1, stronger effect = lower value 1.04 | locus YJL129C, strain trk1, stronger effect = lower value 0.948 | locus YJL134W, strain LCB3, stronger effect = lower value 1.02 | locus YJL154C, strain vps35, stronger effect = lower value 1.06 | locus YJL168C, strain set2, stronger effect = lower value 1.03 | locus YJL187C, strain SWE1, stronger effect = lower value 1.03 | locus YJR043C, strain POL32, stronger effect = lower value 0.895 | locus YJR066W, strain TOR1, stronger effect = lower value 0.875
0.309 (active) and 0.911 (inactive): locus YJL095W, strain BCK1, stronger effect = lower value
0.785 (active) and 0.897 (inactive): locus YHR030C, strain SLT2, stronger effect = lower value
